Screens as filed in PubChem.
The full list was thinned out, with hits kept by preference.
Cruzain Triton: blocks cruzain activity in presence of Triton detergent; AID 1478; 0.43% of 200,000 active; P25779; purified cruzain, Z-FR-AMC fluorescence, 0.01% Triton; Potency, µM, without a hit: max response, negative = inhibition, most hits filed as inhibitors;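 note: plate controls were neutral wells for no effect and buffer without enzyme for full effect; nearly all actives have a fitted effect of over 40% in size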
Target sequence (P25779 123-467 limits assumed): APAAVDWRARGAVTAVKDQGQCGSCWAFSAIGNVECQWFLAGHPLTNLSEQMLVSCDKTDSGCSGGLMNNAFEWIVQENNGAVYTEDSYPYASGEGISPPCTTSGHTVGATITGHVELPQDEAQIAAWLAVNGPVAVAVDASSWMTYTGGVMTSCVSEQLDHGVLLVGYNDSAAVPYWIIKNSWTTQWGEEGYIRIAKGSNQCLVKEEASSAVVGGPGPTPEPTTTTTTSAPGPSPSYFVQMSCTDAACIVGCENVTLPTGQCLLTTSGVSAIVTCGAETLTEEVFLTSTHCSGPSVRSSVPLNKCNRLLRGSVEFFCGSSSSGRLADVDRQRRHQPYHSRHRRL
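15 min RT preincubation of 1.5 nM cruzain with compound, then 2 uM Z-FR-AMC added; kinetic AMC fluorescence, 60 s delta. Triton X-100 0.01%, pH 5.5.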
Cruzain inh noDet: inhibitors of Trypanosoma cruzi cruzain without detergent; P25779; purified cruzain, Z-FR-AMC fluorescence, no detergent; Potency, µM, inactives show max response, negative = inhibition, hits mostly inhibitors; 2.3% of 200,000 active; AID 1476;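 note: plate controls were enzyme without inhibitor for no effect and buffer without enzyme for full effect; nearly all actives have a fitted effect of over 40% in size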
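Purified cruzain at 1.5 nM, pre-incubated 15 min with compound at room temperature in 100 mM sodium acetate pH 5.5, 5 mM DTT, 0.00005% Triton X-100. Reaction started with 2 uM Z-FR-AMC; AMC fluorescence increase over 60 s gives rate.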
NS1 inh: blocks influenza NS1 protein function; Potency, µM (doses to about 46.1 µM), without a hit: at the highest dose activity, positive = more growth; 0.4% of 270,000 active; calls by dose curve; note: actives are rising curves; nearly all actives have a fitted effect of over 50% in size
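S. cerevisiae expressing influenza A NS1, grown in glucose, washed, then diluted 1:100 into pH 6.0 -URA galactose medium with 23 nl compound. Growth recovery read as OD600; NS1-free strain serves as control.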
Numbers without * were called inactive; ? = inconclusive; / = not tested or not shown; ! = not confirmed by another sample. Unless noted, calls come from the whole dose curve; as a rule, active = well fitted curve in the direction sought with a large enough effect; inconclusive = small, poorly fitted or top-dose-only effect, or another doubt; inactive = no such curve, though single readings can be large; an effect the other way counts as inactive or inconclusive. Potency is the fitted concentration of half-maximal effect.

SMILES	Cruzain Triton	Cruzain inh noDet	NS1 inh
COc1ccc(C(=O)Nc2ccc(C(=O)OCC(=O)c3cccc4ccccc34)cc2)cc1	0%	1.6µM*	-6%
Cn1c(=O)oc2cc(S(=O)(=O)N3CCCC(C(=O)NCCc4ccc(Cl)cc4)C3)ccc21 (stereo not given)	0%	-6%	/
CC(C)N=C=NC(C)C	2%	-4%	/
COc1ccc2nc3c(cc2c1)Cc1ccccc1-3	-4%	14%	/
C=C(C)OC(C)=O	-1%	-3%	/
CCN(CC)S(=O)(=O)c1ccc(Cl)c(NC(=O)COc2ccc(OC)cc2[N+](=O)[O-])c1	-2%	13µM*	6%
CCOC(=O)CC(NC(=O)c1cc2c(=O)n3cccc(C)c3nc2s1)c1ccc(OCC)c(OC)c1 (stereo not given)	-5%	?	/
COc1ccc(CCNC(=O)c2cc(-c3ccc(Cl)cc3)on2)cc1OC	-3%	1%	/
Clc1ccc(-c2nnc3sc(-c4ccc(Br)o4)nn23)c(Cl)c1	-1%	20µM*	3%
COc1ccc(N2CCN(C(CNC(=O)c3ccc(C)cc3)c3ccc4c(c3)OCO4)CC2)cc1 (stereo not given)	-5%	7%	/
COc1ccc(-c2nc3cnc(OC)nc3n(C)c2=O)cc1	1%	-1%	/
CCOC(=O)C1=C(C)NC(C)=C(C(=O)OCC)C1c1cccs1	-4%	7%	6%
Cc1ccc(C(=O)c2sc(Nc3ccc(F)cc3)nc2N)c(C)c1	-11%	?	/
CC(=O)Nc1ccc2c(c1)nc(CCNC(=O)c1ccccc1)n2C	-4%	-13%	2%
Cc1cccc(-c2nc(SCCCOc3cc(C)c(Cl)c(C)c3)n3[nH]c(=O)cc3n2)c1	-1%	-1%	/
Cc1ccc(-c2nnn(CC(=O)N(c3ccccc3)C(C(=O)NC(C)(C)C)c3cccs3)n2)o1 (stereo not given)	0%	6.3µM*	1%
Cc1cc(=O)n2[nH]cc(-c3ccccc3)c2n1	/	/	28%
Cc1ccc(C)c(S(=O)(=O)c2cn(Cc3ccccc3)c3cc(F)c(F)cc3c2=O)c1	-5%	25µM*	/
Cc1ccc(NS(=O)(=O)c2ccc3[nH]c4c(c3c2)CCCCC4)cc1	-13%	-7%	/
Cc1cc(NC(=O)c2cc(CC(C)C)on2)no1	-1%	-6%	-4%
NC(=S)NCCCC(N)C(=O)O (stereo not given)	10%	7%	-10%
Cc1ccc(CNC(=O)C(=O)NCC(c2cccnc2)N2CCN(c3ccccc3F)CC2)cc1 (stereo not given)	-12%	?	/
COc1ccc(-c2nc3cnc(N(C)C)nc3n(CCc3ccccc3)c2=O)cc1	-1%	2%	/
CNC(=O)c1[nH]cnc1C(=O)N[C@@H](Cc1ccccc1)C(=O)OCc1ccccc1	/	/	0%
O=C(COc1ccc(/C=N/NC(=O)c2cc3ccccc3o2)cc1Br)Nc1ccccc1	25µM*	10µM*	16%
SMILES	Cruzain Triton	Cruzain inh noDet	NS1 inh
Cc1ccc(-c2noc(C3CCCN(C(=O)c4ccccc4)C3)n2)o1 (stereo not given)	5%	10%	-7%
CCc1nc2cccnc2n1-c1ccc(CC(=O)Nc2ccc(C)cc2)cc1	-10%	2%	/
CCOC(=O)c1c(NC(=O)c2ccccc2N(C)S(=O)(=O)c2ccccc2)sc2c1CCCC2	-2%	20µM*	?
COc1ccc(NC(=S)Nc2cccc([N+](=O)[O-])c2)cc1	2%	-10%	6%
O=C(CNC(=O)c1ccccc1F)OC(C(=O)Nc1cc(C(F)(F)F)ccc1Cl)c1ccccc1 (stereo not given)	5µM*	7.9µM*	5%
O=C(O)[C@@H]1CCCN1Cc1cc2ccccc2c2ccccc12	3%	4%	3%
CC(/C=C/c1ccc(O)cc1)=N/O	22µM*	7.9µM*	0%
CCCCNc1c2c(nc3c(-c4ccccc4)c(C)nn13)CCC2	-12%	7.9µM*	-8%
CC(C)C[C@@H](CC(=O)N[C@@H](CCC(=O)O)CC(=O)O)NC(=O)[C@@H]1CCCC[C@H]1NC(=O)C[C@@H](NC(=O)C[C@H](CO)NC(=O)[C@@H]1CNCC[C@H]1N)C(C)C	5%	-5%	/
O=C(NCCC1=CCCCC1)c1ccc2c(c1)N(Cc1cccc(Cl)c1)C(=O)c1ccccc1S2(=O)=O	-1%	?	/
COc1cccc(C2C(C(=O)Nc3ccccc3OC)=C(C)Nc3nc(-c4ccco4)nn32)c1 (stereo not given)	-8%	18%	/
CCOc1cc2c(C#N)c(N3CCCCC3)nc(N)c2c(N)n1	-9%	-11%	15%
CN(C)S(=O)(=O)c1ccc(C(=O)Nc2nc(-c3cc4ccccc4o3)cs2)cc1	-7%	?	5%
O=C1CC(=O)N(c2ccc(Cl)cc2)C(=O)N1	/	/	27%
O=C(Nc1ncc(S(=O)(=O)c2ccc([N+](=O)[O-])cc2)s1)c1ccc2ccccc2c1	0%	20µM*	27%
COC(=O)CSc1nc2c(c(-c3ccc(O)cc3)c1C#N)CCCC2	/	/	1%
O=C(NCc1cn2ccsc2n1)c1c(F)cccc1Cl	-10%	20µM*	?
COc1cccc(-c2nccc(N(C)Cc3ccco3)n2)c1	-2%	-7%	/
CC1(C)CC(=O)c2cc(C(=O)NCc3ccco3)c(=O)n(-c3ccc(Cl)cc3)c2C1	-6%	22%	2%
CCCCCCCCCCCCCCCCCC(=O)OC(CC(=O)O)C[N+](C)(C)C (stereo not given)	-3%	?	-18%
CSc1nc(NCCOCCO)c2sc3nc(-c4ccco4)c4c(c3c2n1)CCC4	7.9µM*	25%	?
CN1c2ccccc2-c2nc(SCC(=O)Nc3ccccc3C(F)(F)F)ncc2S1(=O)=O	-4%	26%	/
Cc1cc(C(=O)CSc2nnc(-c3cccs3)o2)c(C)n1-c1ccccc1	3%	25µM*	8%
CNc1ccccc1C(=O)N1CCc2c([nH]c3ccccc23)C1=O	-6%	-14%	/
COc1cc2nc(SCc3ccc(C(F)(F)F)cc3)n(Cc3cccs3)c(=N)c2cc1OC	-1%	?	14%
SMILES	Cruzain Triton	Cruzain inh noDet	NS1 inh
COc1ccc(C2CC(c3ccccc3)=NN2C(=O)COC(=O)CNC(=O)c2ccccc2)cc1 (stereo not given)	8.9µM*	10µM*	17%
CCOc1ccc(-c2cn3c(n2)sc2cc(C(=O)NCCCN4CCCCCC4)ccc23)cc1	-2%	3%	/
Cc1ccccc1-c1ccc(Nc2ccc(N3CCOCC3)cc2)nn1	-9%	25µM*	-18%
CN(C)c1ncc2nc(-c3ccc(F)cc3)c(=O)n(C)c2n1	-2%	0%	/
Cc1ccc(NC(=O)CSc2nc(-c3ccc(C(C)(C)C)cc3)nc3cc(=O)[nH]n23)cc1C	-1%	4µM*	/
Cc1cc(OC(C)C(=O)N(Cc2ccco2)C2CCS(=O)(=O)C2)cc(C)c1Cl (stereo not given)	/	/	6%
O=C(Nc1ccc(F)cc1)c1cccc(N2CCCS2(=O)=O)c1	0%	-8%	/
COc1ccc(-c2nc3cnc(Nc4cccc(OC)c4)nc3n(C[C@H]3CCCO3)c2=O)cc1	3%	-16%	/
N#Cc1c(NC(=O)CSc2nnc(-c3ccccc3O)n2-c2ccccc2)sc2c1CCCC2	3%	4µM*	6%
O=C1c2ccccc2CC[C@H]1CNCCc1ccc(O)cc1	0%	0%	/
